High-throughput results (PubChem)
Tg IFNy HTS: T. gondii growth inhibition under IFN-gamma; Toxoplasma gondii growth in IFN-gamma-treated host cells; stronger effect = lower value; activity change, negative = inhibition, % (concentration not given with the values); 69,000 tested, 3.8% active; in the data active = activity change below about -70%, passing the limit was not always enough;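 also: host cells are HeLa cells infected with Toxoplasma gondii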
Starred values were filed as active, the others as inactive; ! = a repeat was not active. The full list was thinned out, with hits kept by preference.

SMILES	Tg IFNy HTS
O=C(NCCc1csc(-c2ccc(F)cc2)n1)C(=O)Nc1ccc(F)cc1F	14.4
OC1(c2ccc(Cl)c(Cl)c2)CSc2nc3cc(C(F)(F)F)ccc3n21 (centres undefined)	-83.6*
CC1CCN(c2ncnc3c2cnn3CC(=O)NCc2cccnc2)CC1	167.0
COCCCNC(=O)Cn1ncc2c(N3CCC(C)CC3)ncnc21	61.3
Cc1ccc(NC(=O)CN2CCN(Cc3ccccc3)CC2)cc1Cl	-24.2
CN(Cc1ccco1)C(=O)CN1C(=O)CCc2cc(S(=O)(=O)N3CCCC3)ccc21	-8.5
O=C(c1ccco1)N1CCN(S(=O)(=O)c2ccc3[nH]c(=O)ccc3c2)CC1	103.4
CCCc1cc(C(=O)N2CCCC(c3cc4ccccc4cn3)C2)n(C)n1 (centres undefined)	-30.9
NC(=O)N1c2ccccc2CC(O)c2ccccc21 (centres undefined)	18.7
C=C(C)c1cccc(C(C)(C)NC(=O)NCc2ccco2)c1	-25.3
O=C(Nc1ccc(F)c(Cl)c1)c1c(O)c2cccnc2n(-c2cccc(F)c2)c1=O	-102.0*
CN1CCN(CCCN2c3ccccc3Sc3ccc(Cl)cc32)CC1	2.1
CCc1nc(N2CCNC(C(=O)O)C2)ncc1C (centres undefined)	-7.0
O=C(Nc1cccc(C(F)(F)F)c1)Nc1csc(Cc2ccsc2)n1	-93.3*
CCN1CCCC(C)(C(=O)NCc2ccc(-c3noc(C)n3)cc2)C1 (centres undefined)	-0.7
CCc1cn[nH]c1C1CCN(CC2CCOC(C)(C)C2)CC1 (centres undefined)	4.7
CC1=Nc2cc(Cl)c(Cl)cc2NC(C)(C)C1	205.5
CC(=O)[C@H]1CC[C@H]2[C@@H]3CC=C4C[C@@H](O)CC[C@]4(C)[C@H]3CC[C@]12C	-74.4*
CC(C)OCCCNC(=O)c1nc(-c2ccc(Cl)cc2)n2c1CCCCC2	-47.3
O=C(O)c1ccc(C2CCN(C(=O)CC3CCS(=O)(=O)CC3)C2)cc1 (centres undefined)	39.8
C[C@]12CCC(=O)C=C1CC[C@@H]1[C@@H]2CC[C@@]2(C)[C@H]1CC[C@]2(O)C(=O)CO	2.6
CN(C)c1ncc(-c2ccccn2)c(CN(Cc2ccccc2)C(=O)C2CC3C=CC2O3)n1 (centres undefined)	63.0
Cc1nc(-c2cccc(F)c2)sc1CCNS(=O)(=O)c1ccc(F)cc1	17.0
CCOC(=O)c1nc(NCC2CCN(Cc3ccccc3Cl)CC2)c2ccccc2n1	-11.9
CCOc1ccc(C(=O)Nc2ccc(N3CCN(C(C)=O)CC3)cc2)cc1[N+](=O)[O-]	-13.5
SMILES	Tg IFNy HTS
COCCC(=O)N1CCC(c2nc(Nc3cccc(F)c3)cc(-c3cccnc3)n2)CC1	-12.1
CC(C)CN1CCC(N2CCC(C(=O)N(C)C)CC2)CC1	-0.3
CCS(=O)(=O)N1C[C@@H](c2nc(C)no2)C[C@@H]2OCC[C@@H]21	440.1
C=CCSc1ncnc2c1sc1nc(C)cc(C)c12	99.1
COc1ccc(-c2cc(C(=O)NCCc3nc4cc(C)c(C)cc4[nH]3)nn2C)cc1	-1.5
Cc1cnn(Cc2nc(-c3ccc(NC(=O)c4ccc(F)cc4F)cc3)oc2C)c1	-3.9
CC(=O)N1CCC(C(=O)NCc2ccccc2)(N(Cc2ccccc2C)C(=O)c2ccc(C)cc2)CC1	35.7
COc1ccc(-n2c(SCCc3ccccc3)nc3ccccc3c2=O)cc1	-33.2
O=C(CC1Nc2c3ccccc3nc(=S)n2C1=O)NCCC1=CCCCC1 (centres undefined)	-15.0
O=C(c1ncoc1C1CC1)N1C[C@H]2OC(=O)N(CCCc3ccc(F)cc3)[C@H]2C1	-5.9
CCN1C[C@@H](COC)[C@]2(CCN(C(=O)N3CCCC3)C2)C1	-42.5
Cc1nc(CO[C@H]2CN(S(C)(=O)=O)[C@H]3COC[C@@H]23)cs1	-49.3
CC(=O)CC1(O)C(=O)N(CCOc2ccccc2)c2ccccc21 (centres undefined)	-2.7
COc1cc(C(F)(F)F)cc(C(F)(F)F)c1C(=O)Oc1ccc(Cl)cc1	-95.6*
O=C(Cn1ncc2c(N3CCN(c4ccccn4)CC3)ncnc21)NCc1ccccc1Cl	-92.3*
COc1cccc(CNC(=O)N2CCC3(CC2)Nc2cc(C)ccc2-n2cccc23)c1	77.6
Cc1sc(NC(=O)C(C)C)c(C(=O)N[C@@H]2C[C@@H](CO)N(C)C2)c1C	0.0
O=C(Nc1cnc2ccccc2c1)c1ccc(-n2cnnn2)cc1	294.4
CC(C)CN1C2COCC1CN(S(=O)(=O)c1cn(C)cn1)C2	-11.1
CCOC(=O)c1cc(C#N)c(Sc2nnc(SC)s2)nc1C(F)(F)F	-31.8
O=C(NCCc1csc(-c2cccc(F)c2)n1)C(=O)Nc1ccccc1	-34.0
Cc1ccc(-c2coc(-c3ccc(NC(=O)Nc4ccc(F)cc4F)cc3)n2)c(C)c1	3.1
C[C@H](CO)N1C[C@H](C)[C@H](CN(C)CC2CC2)OCCCC[C@H](C)Oc2ccc(NC(=O)c3ccccc3)cc2C1=O	-83.4*
Cc1nc(-c2ccc(NC(=O)c3ccc(C(C)N4CCOCC4)o3)cc2)cs1 (centres undefined)	115.2
COc1ccc(CCN2CCC(Nc3nc4ccccc4n3Cc3ccc(F)cc3)CC2)cc1	-92.5*!
SMILES	Tg IFNy HTS
CC(NC(=O)c1c(O)c2cccnc2n(-c2cccc(F)c2)c1=O)c1ccc(F)cc1 (centres undefined)	49.9
COc1cc(C)ccc1OCCNS(=O)(=O)c1ccc2c(c1)CC(=O)N2C	12.7
Cn1c(CN2CCCCC2)nc2cc(NC(=O)COc3ccc4c(c3)OCO4)ccc21	-12.0
Cc1ccc(C)c(NC(=O)C(CC(C)C)NS(=O)(=O)c2ccc3[nH]c(=O)ccc3c2)c1 (centres undefined)	12.0
CC(C)c1ccc(C(=O)Nc2ccccc2)cc1	-9.2
Cc1cc(CC(C)NC(=O)c2cccc(CC3CCNCC3)c2)n[nH]1 (centres undefined)	-3.0
Cc1nn(-c2ccccc2)c2c1c(=O)n(C)c1ccccc21	-41.2
Cc1ccc(N2CCC3(CC(=O)N(c4ccc(C#N)cc4)C3)C2)nn1 (centres undefined)	-7.4
CCC(=O)Nc1c(C)ccc2nsnc12	8.4
CN(C)Cc1noc2c1CN(Cc1nccn1C)CC2	-75.0*
CCO[C@H]1CC[C@@H]2[C@@H]1OCCN2C(=O)c1ccc2ccccc2c1	-4.4
CN(C(=O)Cn1nnnc1N)C1Cc2ccccc2C1	-4.8
CSc1cccc(NC(=O)N2CCC(c3nc(C(=O)N4CCCCC4)c(C)o3)CC2)c1	-65.1
CCCc1cc(C(=O)N2CCCC(c3[nH]ncc3-c3ccccc3)C2)ccn1 (centres undefined)	-3.1
Cc1ccc(S(=O)(=O)N2CCC3(CC2)CN(c2ccccc2)C3=O)cc1	86.2
Cn1c(=O)[nH]c(=O)c2[nH]c(N3CCOCC3)nc21	4.3
CCOc1ccc(-c2nc3c(s2)CN(S(=O)(=O)c2cc(F)ccc2C)CC3)cc1	-95.4*
c1ccc2c(c1)OCC(Cn1ccnc1-c1cnc[nH]1)O2 (centres undefined)	-10.6
COc1ccc2cc1Oc1ccc(cc1)C[C@H]1c3c(cc4c(c3Oc3cc5c(cc3OC)CCN(C)[C@@H]5C2)OCO4)CCN1C	-4.9
O=C(Nc1ccc(F)c(Cl)c1)c1c(O)c2cccnc2n(-c2ccc(F)cc2)c1=O	84.4
COc1ccc(CC(=O)N2CCC(c3nc(C(=O)N4CCCC4)c(C)o3)CC2)cc1Cl	-56.8
CC(=O)c1cccc(NC(=O)Nc2nc(SCc3ccc(F)cc3)ns2)c1	-107.2*
